The results in this text go back to PubChem BioAssay (EPA / NIEHS).

Molecules are shown by their SMILES. Active and inactive are the calls of the source. Rule for the calls: active = hit-call score of the fitted dose curve at least 0.9, where 1 is the maximum; inactive = score below 0.9.

Read-out in this assay: Cytochrome P450 4A22 (Homo sapiens) (UniProt Q5TCH4)
Put plainly: LTEA_HepaRG_CYP4A22: Life Technologies and Expression Analysis (LTEA) Assay for Cytochrome P450 4A22 (CYP4A22) using HepaRG (AID 2283495). As to conditions: mRNA level, 48 h; actives raise or lower the signal. The protocol:
LTEA_HepaRG is a cell based, multiplexed-readout assay that uses HepaRG, a human liver cell line, with measurements taken at 48 hours after chemical dosing on a 96-well plate.LTEA_HepaRG_CYP4A22 is one of 102 assay component(s) measured in the LTEA HepaRG cell culture assay. It is a marker of NR mediated metabolism.Data from the assay component LTEA_HepaRG_CYP4A22 was analyzed into 1 endpoint. This assay endpoint, LTEA_HepaRG_CYP4A22, was analyzed with bidirectional fitting relative to DMSO as the negative control and baseline of activity. Using a type of inducible reporter, measures of mRNA induction for gain or loss-of-signal activity can be used to understand regulation of transcription factor activity. To generalize the intended target to other relatable targets, this assay endpoint is annotated to the cyp intended target family, where the subfamily is xenobiotic metabolism.
A total of 1060 chemcials from the ToxCast library were tested in eight-point concentration-response experiments. Cell culture and cytotoxicity assays were conducted at Thermo Fisher Scientific's Custom Services facility (Madison, WI). A single lot of human HepaRG cells (Thermo Fisher Scientific, Frederick, MD) was used for the cell culture experiments. 96-well format collagen type I coated plates of human HepaRG cells were prepared using established methods. Briefly, cryopreserved HepaRG cells were thawed, plated at a density of approximately 100,000 cells/well in HepaRG Thaw, Plate, and General Purpose media (HPRG770, Thermo Fisher Scientific), and incubated for 48 hours. 0.5% DMSO was selected as vehicle control to balance the requisite need of DMSO in HepaRG cultures to maintain differentiation (for example, baseline metabolism, proportions of hepatocytes vs. cholangiocytes), while enabling further hepatic receptor pathway activation (for example, PXR and CAR) in response to chemical exposure. 48 hours after plating, the culture medium was replaced with HepaRG Serum-Free Incudtion Media. Cells were exposed to each test chemical in duplicate and maintained in CO2 incubators for another 48 hours. Chemical plates were thawed to room temperature and 200x concentrations of treatment groups were prepared. 8-point conentration-reponse curves were made with the highest exposure at 100 uM, followed by half-log dilutions, all in 0.5% DMSO. Each test plate contained variouse controls, induction positive controls (1mM phenobarbital), cytotoxicity positive controls ([…] aflatoxin B1), vehicle controls (0.5% DMSO), and total lysis controls (0.5% DMSO). Cell morphology images were taken using an Essen IncuCyte FLR automated microscope, with six 96-well plates imaged in about 24 minutes. Images were captured and exported and JPEG files. Spent culture media was transfered to black-well plates for the LDH assay, and remaining media was sorted at -80 C for later use. Cells were treated with RLT buffer and frozen until shipped for gene expression analysis. Total RNA was isolated from the cell suspension in 75 uL of Buffer RLT (Qiagen, Germantown, MD 20874) by Quintiles/Expression Analysis (Durham, NC) using a custom isolation procedure. Total RNA from each plate well was transferred to a preamplification plate. Fluidigm's 96.96 Dynamic ArrayTM (Fluidigm, Amsterdam, the Netherlands) technology was used for gene expression analyses by quantitative reverse transcription polymerase chain reaction (qRT-PCR, performed by Quintiles/Expression Analysis, Durham, NC)89. Standard TaqManTM Assays (Applied Biosystems/ThermoFisher Scientific, Foster City, CA) were used to assess the expression of 93 genes selected based on their selectivity and sensitivity to important hepatic receptors known to be modulated by environmental chemicals; importance in human hepatocyte functionality; and hepatotoxicity. […]
As for `Cc1ncc([C@@H](CCCCCCc2ccc3c(n2)NCCC3)CC(=O)O)cn1`, the result was inactive.
Broadly, the AC50 is the concentration giving half of the maximal activity seen. For `Cc1nccn1-c1ccc(Sc2cccc(C3(C(N)=O)CCOCC3)c2)cc1`, the AC50 was 6.16 µM (active).
Still for that read-out and setting: under `CCCOc1ccc(S(=O)(=O)N2CCN(CC)CC2)cc1-c1nc2c(CC)n(Cc3ccccn3)nc2c(=O)[nH]1` stands 9.92 µM (active).
As for `CCc1ccc(O)c(C(C)(C)C)c1`, the call was inactive.
The same measure, in the same setting: under `COS(C)(=O)=O` stands “inactive”; under `O=C(O)c1cccc(C(=O)O)c1`, “inactive”.
Consider `CCOc1ccc2[nH]cc(C(=O)NCc3ccccc3)c(=O)c2n1`, for which the AC50 is 35.4 µM (active).
Same read-out and setting: in the case of `CC(C)c1nnc2ccc(-c3ocnc3-c3cc(F)ccc3F)cn12` it was 31.8 µM (active).
Take `CCN(CC)C(=S)SSC(=S)N(CC)CC`: the result was inactive.
With `CNC(C)=O`, the compound was called inactive.
Take `c1ccc2ncccc2c1`: the call was inactive.
Turning to `CCCCOC(=O)c1ccccc1`, the compound was classed as inactive.
Turning to `CC(=O)c1ccccc1`, the compound was called inactive.
As for `CC1(C)C(=O)N(Cl)C(=O)N1Cl`, the result was inactive.
For `CCCCCCCCCCCCCCO`, the compound was classed as inactive.
With `C[C@@H](Oc1ccc(CNC(=O)c2cccnc2Oc2ccc3c(c2)OCO3)c(F)c1)C(=O)O`, the AC50 was 28.6 µM (active).
For `NNC(=O)c1ccncc1`, the result was inactive.
As for `O=C1CN(N=Cc2ccc([N+](=O)[O-])o2)C(=O)N1`, the AC50 is 44.3 µM (active).
Same read-out and setting: in the case of `Cc1nc(-c2ccccn2)ncc1C(=O)Nn1cc(C)c2cc(F)ccc21` it was 51.4 µM (active).
Take `CCCCCCCCN(C)C`: the compound was called inactive.
On the same count and under the same terms, under `OC(CCl)CCl` stands “inactive”; under `c1ccc2cc3ccccc3cc2c1`, “inactive”.
For `O=c1[nH]cnc2c1ncn2[C@H]1CC[C@@H](CO)O1`, the compound was classed as inactive.
As for `O=C(O)c1ccc2c(c1)nc(C(=O)NC1CCN(C3CC3)CC1)n2Cc1cc(-c2ccc(Cl)s2)on1`, the result was inactive.
The same measure, in the same setting: in the case of `OC[C@H]1O[C@@](CO)(O[C@H]2O[C@H](CO)[C@@H](O)[C@H](O)[C@H]2O)[C@@H](O)[C@@H]1O` it was “inactive”; in that of `OCCOCCOCCO`, “inactive”; in that of `OCCNCCO`, “inactive”.
On the same count and under the same terms, in the case of `Cn1cc[nH]c1=S` it was “inactive”.
For `c1ccc(C(O[C@@H]2CCCN(CCc3ccc4c(c3)OCO4)C2)c2ccccc2)cc1`, the AC50 was 6.12 µM (active).
In the case of `OC[C@H]1O[C@@H]2O[C@H]3[C@H](O)[C@@H](O)[C@@H](O[C@H]4[C@H](O)[C@@H](O)[C@@H](O[C@H]5[C@H](O)[C@@H](O)[C@@H](O[C@H]6[C@H](O)[C@@H](O)[C@@H](O[C@H]7[C@H](O)[C@@H](O)[C@@H](O[C@H]1[C@H](O)[C@H]2O)O[C@@H]7CO)O[C@@H]6CO)O[C@@H]5CO)O[C@@H]4CO)O[C@@H]3CO`, the call was inactive.
Same read-out and setting: in the case of `NC(=O)NN=Cc1ccc([N+](=O)[O-])o1` it was “inactive”; in that of `Cn1c(=O)c2[nH]cnc2n(C)c1=O`, “inactive”.
Regarding `C=CCc1cc(S(=O)(=O)c2ccc(O)c(CC=C)c2)ccc1O`, the AC50 is 82.6 µM (active).
Turning to `CCCC(CCC)C(=O)O`, the compound was called inactive.
With `CCn1nc(C)c2c1C(=O)NCC(c1ccc(O)cc1)=N2`, the concentration at half-maximal activity (AC50) was 33.9 µM (active).
In the case of `C=CN1CCCC1=O`, the call was inactive.
On the same count and under the same terms, under `CCCc1ccccc1` stands “inactive”.
As to `O=S(=O)(O)c1ccc(N=Nc2c(O)ccc3cc(S(=O)(=O)O)ccc23)cc1`, the outcome was inactive.
For the compound `CCOC(N)=O`, the result was inactive.
Still for that read-out and setting: in the case of `NC(=O)N(O)[C@@H]1COc2cc(OCc3ccccc3)ccc21` it was “inactive”.
